Bioassay records deposited in PubChem BioAssay by several laboratories.
Hits are enriched below; roughly 3.3% of the tested compounds scored in any of these assays.
sPLA2-III inh: Blocks human group III sPLA2 activity. Q9NZ20. QFRET BODIPY PC-A2 liposome hydrolysis, fluorescence. inhibition, % at 12.2 µM. 370,000 tested, 0.56% active. AID 743126;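 active = inhibition above mean plus 3 SD of compounds lying within the high and low control bounds, cut at about 19% in these data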
Target sequence (Q9NZ20 whole entry, looked up): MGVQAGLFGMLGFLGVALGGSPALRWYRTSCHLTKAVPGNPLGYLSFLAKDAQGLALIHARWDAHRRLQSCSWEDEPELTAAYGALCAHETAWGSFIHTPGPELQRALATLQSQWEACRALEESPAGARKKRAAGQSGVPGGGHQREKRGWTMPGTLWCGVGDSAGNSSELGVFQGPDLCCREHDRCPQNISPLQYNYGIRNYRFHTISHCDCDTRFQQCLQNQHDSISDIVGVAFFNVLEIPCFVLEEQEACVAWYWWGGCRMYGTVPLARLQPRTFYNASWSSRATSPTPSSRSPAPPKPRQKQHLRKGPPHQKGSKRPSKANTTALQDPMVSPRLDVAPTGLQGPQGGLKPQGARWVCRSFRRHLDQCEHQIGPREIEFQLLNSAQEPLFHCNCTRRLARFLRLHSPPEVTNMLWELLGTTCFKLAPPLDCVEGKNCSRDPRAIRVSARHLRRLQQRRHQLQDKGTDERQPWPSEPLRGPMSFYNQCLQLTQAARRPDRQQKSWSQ
UBC13 inh: human UBC13 polyubiquitination inhibition. P61088. UBC13 polyubiquitin chain formation, TR-FRET. inhibition, % at 20 µM. 330,000 tested, 0.47% active. AID 485273; in the data active = inhibition above about 45%, passing the limit was not always enough
Target sequence (P61088 whole entry, looked up): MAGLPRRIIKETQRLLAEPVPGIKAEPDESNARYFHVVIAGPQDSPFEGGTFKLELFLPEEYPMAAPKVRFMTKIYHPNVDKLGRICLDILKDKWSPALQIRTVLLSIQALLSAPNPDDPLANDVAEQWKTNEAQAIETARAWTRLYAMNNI
GRIN3A LBD mod: modulators (binders) of human NR3A ligand-binding domain | NR3A LBD differential scanning fluorimetry, Tm shift; 0% = protein alone, 100% = glycine-bound protein | Tm shift relative to glycine control, % at 25 µM | 340,000 tested, 2.5% active | AID 1259313;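 active = melting temperature shift of at least 10% of the positive control shift, at one fixed dose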
SUMO HTRF inh: inhibitors of human SUMOylation (UBC9); P63279; HTRF SUMOylation assay, SAE1/SAE2 + UBC9, in vitro; inhibition, % at 35 µM; 290,000 tested, 0.36% active; in the data active = inhibition above about 50%, passing the limit was not always enough
A number is an active result.

What do the screens show for `O=C(N/N=C/c1cccc(O)c1)N/N=C/c1cccc(O)c1`?
sPLA2-III inh: inactive; UBC13 inh: inactive; GRIN3A LBD mod: 10; SUMO HTRF inh: inactive

What do the screens show for `O=C(NCC(c1ccccc1)c1ccccc1)[C@H](Cc1ccccc1)NC1(C(=O)NC2CCCCC2)CCCCCC1`?
sPLA2-III inh: inactive

Results for COc1ccc(CCNC(=O)CN2C(=O)NC(Cc3c[nH]c4ccccc34)C2=O)cc1 (configuration not stated) ?
sPLA2-III inh: inactive; UBC13 inh: inactive; GRIN3A LBD mod: 24.9; SUMO HTRF inh: inactive

Results for COC(=O)c1ccc2nc(Nc3nc4c(F)cc(F)cc4s3)sc2c1 ?
sPLA2-III inh: inactive; UBC13 inh: inactive; GRIN3A LBD mod: 22; SUMO HTRF inh: inactive

Results for COc1ccc(/C=N/NC(=O)c2c(C)nnn2-c2nonc2N)cc1OC ?
sPLA2-III inh: inactive; UBC13 inh: inactive; GRIN3A LBD mod: 19.4; SUMO HTRF inh: inactive

Results for CCS(=O)(=O)Nc1ccc2c(c1)C(=O)N(C)[C@@H]1CC[C@H](CC(=O)N3CCCCC3)O[C@H]1CO2 ?
sPLA2-III inh: inactive

Results for COc1ccc(CCNC(=O)c2cnn3ccccc23)c(OC)c1OC ?
sPLA2-III inh: inactive; UBC13 inh: inactive; GRIN3A LBD mod: inactive; SUMO HTRF inh: inactive

What do the screens show for `CCOc1ccc(NC(=O)C2=C(C)NC(=S)NC2c2ccc(O)c(OC)c2)cc1` (configuration not stated)?
sPLA2-III inh: inactive; UBC13 inh: inactive; GRIN3A LBD mod: 13; SUMO HTRF inh: inactive

How did Cc1ccc(C2CCC3(CCC(=O)N3CCOC(=O)Nc3cccc(C#N)c3)CC2)cc1 (configuration not stated) do in these assays?
sPLA2-III inh: inactive

What do the screens show for `O=C(NC(NC(=S)Nc1c(Cl)cc(Cl)cc1Cl)C(Cl)(Cl)Cl)OCc1ccccc1` (configuration not stated)?
sPLA2-III inh: inactive; UBC13 inh: inactive; GRIN3A LBD mod: 20.9; SUMO HTRF inh: inactive

What do the screens show for `COc1ccc(S(=O)(=O)Nc2ccc(O)c(Sc3ncn[nH]3)c2)cc1`?
sPLA2-III inh: inactive; UBC13 inh: inactive; GRIN3A LBD mod: inactive; SUMO HTRF inh: inactive

How did COc1cccc(-c2noc(C(C)n3nc(C)c([N+](=O)[O-])c3C)n2)c1 (configuration not stated) do in these assays?
sPLA2-III inh: inactive; UBC13 inh: inactive; GRIN3A LBD mod: 13.8; SUMO HTRF inh: inactive

How did COC(=O)[C@]12C[C@H](CC(=O)NCc3ccc(OC)c(OC)c3)C(=O)N(Cc3ccco3)C1=C[C@H](C1CCCC1)O[C@@H]2C do in these assays?
sPLA2-III inh: inactive

Results for O=C(Nc1cccc(Br)c1)c1ccn[nH]1 ?
sPLA2-III inh: inactive; UBC13 inh: inactive; GRIN3A LBD mod: 27; SUMO HTRF inh: inactive

Results for COCCn1c(SCC(=O)Nc2cccc(OC)c2)nnc1-c1ccccc1 ?
sPLA2-III inh: inactive; UBC13 inh: inactive; GRIN3A LBD mod: 10.5; SUMO HTRF inh: inactive

What do the screens show for `COc1ccc(-c2nnc(SCC(=O)Nc3ccc4cn[nH]c4c3)n2Cc2ccco2)cc1`?
sPLA2-III inh: inactive

Results for COc1ccc(C(=O)Nc2ccc(C(=O)NCCc3ccccc3)cc2)cc1 ?
sPLA2-III inh: inactive; UBC13 inh: inactive; GRIN3A LBD mod: 22; SUMO HTRF inh: inactive

Results for COc1ccc(S(=O)(=O)NCCc2c[nH]c3ccc(Cl)cc23)cc1 ?
sPLA2-III inh: inactive; UBC13 inh: inactive; GRIN3A LBD mod: 35; SUMO HTRF inh: inactive

What do the screens show for `COc1ccccc1CC(=O)Nc1nc(-c2ccc(F)c(F)c2)cs1`?
sPLA2-III inh: inactive; UBC13 inh: inactive; GRIN3A LBD mod: inactive; SUMO HTRF inh: inactive

Results for COc1ccc(NC(=O)C2=C(C)NC(=S)NC2c2ccc(O)c(OC)c2)cc1 (configuration not stated) ?
sPLA2-III inh: inactive; UBC13 inh: inactive; GRIN3A LBD mod: inactive; SUMO HTRF inh: inactive

Results for COCCN(C[C@@H]1[C@H](c2ccccc2)[C@H](CO)N1c1nc(C)c(C)s1)S(=O)(=O)c1ccccc1[N+](=O)[O-] ?
sPLA2-III inh: inactive

What do the screens show for `O=C(N/N=C/C=C\c1ccccc1[N+](=O)[O-])c1cc(-c2ccc3ccccc3c2)n[nH]1`?
sPLA2-III inh: inactive; GRIN3A LBD mod: 18.1; SUMO HTRF inh: inactive

What do the screens show for `N#Cc1c(NC(=S)NC(=O)c2ccccc2)sc2c1CCC2`?
sPLA2-III inh: inactive; UBC13 inh: inactive; GRIN3A LBD mod: 10.7; SUMO HTRF inh: inactive

Results for Cc1oc2c(c(C)cc3oc(=O)c(CC(=O)NCCCO)c(C)c32)c1C ?
sPLA2-III inh: inactive; UBC13 inh: inactive; GRIN3A LBD mod: inactive; SUMO HTRF inh: inactive

Results for CC(=O)c1cccc(CN2CCCC(C(=O)Nc3cccc(-n4cccn4)c3)C2)c1 (configuration not stated) ?
sPLA2-III inh: inactive; UBC13 inh: inactive; GRIN3A LBD mod: 10.0; SUMO HTRF inh: inactive

Results for COc1cc(NC(=S)Nc2cccnc2)cc(OC)c1 ?
sPLA2-III inh: inactive; UBC13 inh: inactive; GRIN3A LBD mod: inactive; SUMO HTRF inh: 72

What do the screens show for `O=C(Nc1cccc(-c2cn3cccnc3n2)c1)c1ccco1`?
UBC13 inh: inactive; GRIN3A LBD mod: inactive; SUMO HTRF inh: inactive

Results for COc1cc(/C=N/NC(=O)c2ccc3c(c2)OCCO3)c(Br)c(Br)c1O ?
sPLA2-III inh: inactive; UBC13 inh: inactive; GRIN3A LBD mod: inactive

What do the screens show for `O=C(N/N=C/c1c[nH]c2ccccc12)c1cc(-c2cccc3ccccc23)n[nH]1`?
sPLA2-III inh: inactive; UBC13 inh: inactive; GRIN3A LBD mod: inactive; SUMO HTRF inh: inactive

How did CN=C1S/C(=C/c2cc(C)n(-c3cc(C)ccc3OC)c2C)C(=O)N1C do in these assays?
sPLA2-III inh: inactive

Results for Cc1ccc(C(=O)/C=C/c2cn(CN3CCN(C)CC3)c3ccccc23)cc1 ?
sPLA2-III inh: inactive; UBC13 inh: inactive; GRIN3A LBD mod: 38.1; SUMO HTRF inh: inactive

How did CC1(C)C=C2C(N(Cc3ccc4c(c3)OCO4)C(=N)N2C(=O)OCc2ccccc2)n2c(=O)n(-c3ccccc3)c(=O)n21 (configuration not stated) do in these assays?
sPLA2-III inh: inactive

Results for O=S1(=O)c2ccc(Br)cc2OC[C@@H](Cc2ccccc2)N1Cc1cn(Cc2ccc(F)cc2)nn1 ?
sPLA2-III inh: inactive

How did Cc1ccc(-c2[nH]c(-c3ccc(C(=O)O)cc3)nc2-c2ccccc2)cc1 do in these assays?
sPLA2-III inh: inactive; UBC13 inh: inactive; GRIN3A LBD mod: inactive; SUMO HTRF inh: 57.6

What do the screens show for `CCOc1ccccc1NC(=S)N1CCN(c2ccc(OC)cc2)CC1`?
sPLA2-III inh: inactive; UBC13 inh: inactive; GRIN3A LBD mod: 10; SUMO HTRF inh: inactive

What do the screens show for `O=C(NCCc1c[nH]c2ccccc12)OCc1cn(Cc2ccccc2F)nn1`?
sPLA2-III inh: inactive

Results for Cc1ccc(OCC(=O)Nc2ccc(S(=O)(=O)N3CCOCC3)cc2)c(C)c1 ?
sPLA2-III inh: inactive; UBC13 inh: inactive; GRIN3A LBD mod: 11; SUMO HTRF inh: inactive

How did OC(CNCC1CCCO1)COc1ccc(OCC(O)CNCC2CCCO2)cc1 (configuration not stated) do in these assays?
UBC13 inh: inactive; GRIN3A LBD mod: inactive; SUMO HTRF inh: inactive

Results for COc1ccc(/C=N/NC(=O)c2nn(C)cc2Br)cc1CSCc1ccco1 ?
sPLA2-III inh: inactive; UBC13 inh: inactive; GRIN3A LBD mod: inactive; SUMO HTRF inh: inactive

Results for Cc1cc(C)cc(C(=O)OCCCN(C)C2CN(Cc3cn(Cc4ccccc4F)nn3)S(=O)(=O)C2)c1 (configuration not stated) ?
sPLA2-III inh: inactive

What do the screens show for `Cc1ccc(C)c(NC(=S)NC(NC(=O)OCc2ccccc2)C(Cl)(Cl)Cl)c1` (configuration not stated)?
sPLA2-III inh: inactive; UBC13 inh: inactive; GRIN3A LBD mod: 15.3; SUMO HTRF inh: inactive

How did Cc1cc(SCC(=O)Nc2ccc(O)cc2)n2ncc(-c3ccccc3)c2n1 do in these assays?
sPLA2-III inh: inactive; UBC13 inh: inactive; GRIN3A LBD mod: 27.3; SUMO HTRF inh: inactive
